Source: PubChem BioAssay (Broad Institute)
Sampled rows, rich in hits. Any-hit rate of the full collection: about 3.1%.
C2C12 statin: protects C2C12 myotubes from simvastatin toxicity; AID 602340; 330,000 tested, 0.78% active; rescue of ATP level, % at 7.49 µM; ATP luminescence, 48 h; scaled: DMSO 0, geranylgeraniol control 100;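 active = mean ATP rescue above about 67%, or every replicate alone reaching that limit, limit read from the data, passing the limit was not always enough; inconclusive = no clear call, values can overlap the other calls; inactive = mean under the limit and some replicate under it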;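 note: myotubes were challenged with 10 µM simvastatin during compound exposure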
INS-1E GSIS act: primary screen for activators of insulin secretion dependent on glucose, INS-1E cells, GLuc reporter luminescence; activation, % at 16.6 µM; INS-1E GLuc reporter insulin secretion, 2-3 h; AID 743287; 370,000 tested, 0.61% active;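 active = lowest replicate activation of at least 40%, so every replicate reaches that level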
PAX8 reporter: PAX8 transcriptional activity inhibition | RMG-I TPO-luciferase reporter, SteadyGlo, 24 h | inhibition, % at 12.6 µM | 360,000 tested, 1.2% active;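 active = mean replicate inhibition at least 60% with every replicate also reaching 60%; inconclusive = only one of the two criteria is met; inactive = mean below 60% and not all replicates reaching 60%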;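 note: luciferase light reporting Pax8 driven TPO promoter activity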
HIV Env fusion: HIV envelope-mediated fusion inhibition; HeLa-JRFL Env/CEM21 cell fusion, luciferase; inhibition, % at 12.3 µM; 360,000 tested, 1.1% active; AID 651610;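 active = mean replicate inhibition score of at least 50 and every replicate individually at or above 50; inconclusive = only one of the two criteria met; inactive = mean below 50 and not all replicates reaching 50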
miR122 inh: miR-122 inhibition in Huh7 cells; activation (reporter increase), % at 12.5 µM; 340,000 tested, 0.3% active; Huh7 miR-122 Renilla luciferase sensor, 48 h; neutral wells = 0, positive control = 100;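 active = mean replicate activation score at least 90 and every replicate individually at or above 90; inconclusive = only one of the two criteria met; inactive = neither criterion met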;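 note: higher luciferase means less miR-122 activity so hits act as miR-122 inhibitors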
EWS-Fli inh: blocks EWS/Fli oncoprotein-driven transcription | 350,000 tested, 0.67% active | A673 NR0B1-luciferase reporter, viability-normalised | inhibition, % at 12.6 µM;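 active = mean inhibition of at least 50% after viability correction, with every replicate also passing that limit; inconclusive = mean reaches 50% but only one of two replicates passes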;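 note: firefly luciferase signal divided by Alamar Blue viability fluorescence both relative to DMSO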
Large screens that a line does not name were inactive; [ ] = another dose, or the depositor's remark.

COc1ccccc1C#Cc1ccc2c(c1)[C@H]1[C@H](CCN1C(=O)CN1CCOCC1)[C@H](CO)N2	none (no result: HIV Env fusion)
COc1ccc2oc(C(=O)Nc3nnc(C)s3)c(C)c2c1	INS-1E GSIS act 53
COc1ccc(CN(C)C[C@@H]2Oc3ccc(NS(=O)(=O)c4ccc(F)cc4)cc3CC(=O)N([C@H](C)CO)C[C@@H]2C)cc1	none (no result: HIV Env fusion)
C[C@H]1CN([C@@H](C)CO)C(=O)Cc2cc(NC(=O)Nc3cccc4ccccc34)ccc2O[C@H]1CN(C)S(=O)(=O)c1ccc(Cl)cc1	HIV Env fusion 62.2[16.7 µM]
C[C@@H]1CN([C@@H](C)CO)C(=O)c2cc(C#CCN(C)C)cnc2O[C@H]1CN(C)C(=O)NC1CCCCC1	none
Cc1ccc(N(Cc2ccco2)C(=O)c2ccc(N3CCCCC3)c([N+](=O)[O-])c2)cc1	miR122 inh 164.5
C[C@H](CO)N1C[C@H](C)[C@@H](CN(C)Cc2ccc(C(F)(F)F)cc2)Oc2ccc(NC(=O)Nc3cccc4ccccc34)cc2C1=O	none (no result: C2C12 statin, PAX8 reporter)
CS(=O)(=O)N1CCCCC1c1cc(C(=O)Nc2cccc(C#N)c2)no1 (configuration not stated)	INS-1E GSIS act 41
CCCC(c1nnnn1Cc1ccc(OC)cc1)N1CCN(c2ccccc2)CC1 (configuration not stated)	C2C12 statin 137 (no result: INS-1E GSIS act, PAX8 reporter, HIV Env fusion, EWS-Fli inh)
Oc1cc(NCCN2CCOCC2)cc2cccnc12	PAX8 reporter inconclusive
Cc1ccc2nc(N/N=C/c3ccccc3C#N)nc(-c3ccccc3)c2c1	INS-1E GSIS act 48 (no result: PAX8 reporter, HIV Env fusion)
NCC[C@@H]1CC[C@@H](NC(=O)C2CCC2)[C@@H](CO)O1	none (no result: miR122 inh)
CC(C)(C)n1nnnc1C(c1cccs1)N(Cc1ccccc1)Cc1cccnc1 (configuration not stated)	C2C12 statin 124 (no result: INS-1E GSIS act, PAX8 reporter, HIV Env fusion, EWS-Fli inh)
O=C(N[C@@H]1CC[C@H](CC(=O)N2CCN(c3ccccc3)CC2)O[C@@H]1CO)c1ccccc1	none
COCc1cn(CC[C@@H]2CC[C@H](NC(=O)Nc3ccc4c(c3)OCO4)[C@H](CO)O2)nn1	none (no result: miR122 inh)
COc1ccccc1-c1nnc(SCC(=O)NCc2c(C)c(Cl)cc(C(C)C)c2O)o1	HIV Env fusion 86 (no result: PAX8 reporter, EWS-Fli inh)
Cc1onc(-c2ccccc2)c1C(=O)NC(=S)NNC(=O)c1ccc(O)cc1	HIV Env fusion 69 (no result: C2C12 statin, miR122 inh, EWS-Fli inh)
CO[C@@H]1CN(C)C(=O)c2cc(NC(=O)Nc3ccccc3Cl)ccc2OC[C@@H](C)N(S(C)(=O)=O)C[C@H]1C	none
COc1ccc([C@@H]2[C@@H]3C(=O)N(C(C)(C)C)C(=O)[C@@H]3[C@]3(CC(C)C)C(=O)N(c4cccc(Br)c4)C(=O)N23)cc1	HIV Env fusion 90
O=C1c2ccccc2C(=O)N1CC(O)CNc1ccc(Br)cc1 (configuration not stated)	PAX8 reporter 81.7 (no result: C2C12 statin, INS-1E GSIS act)
CCC(=O)Nc1ccc2c(c1)C(=O)N(C)[C@H]1CC[C@H](CC(=O)Nc3c(F)cccc3F)O[C@@H]1CO2	none (no result: miR122 inh)
O=C(N[C@H]1C=C[C@H](CC(=O)N2CCOCC2)O[C@@H]1CO)c1cccc(F)c1	none
CCCN(C)C[C@H]1Oc2cc(-c3cccnc3)ccc2S(=O)(=O)N([C@@H](C)CO)C[C@H]1C	none (no result: PAX8 reporter)
C[C@@H]1CN([C@@H](C)CO)S(=O)(=O)c2ccc(-c3cccc(F)c3)cc2O[C@@H]1CN(C)S(=O)(=O)c1ccc(F)cc1	HIV Env fusion 59.4[16.7 µM] (no result: PAX8 reporter)
C[C@@H]1CN([C@@H](C)CO)C(=O)c2cc(-c3ccc(F)cc3)cnc2O[C@@H]1CN(C)C(=O)NC1CCCC1	none
C[C@@H]1CN([C@@H](C)CO)C(=O)Cc2cc(NS(=O)(=O)c3ccc(F)cc3)ccc2O[C@H]1CN(C)Cc1ccc(C(F)(F)F)cc1	PAX8 reporter 90, HIV Env fusion 56[16.7 µM]
COCCN(C(=O)COC(=O)Cc1c(C)nc2ccccc2c1C)c1c(N)n(CC(C)C)c(=O)[nH]c1=O	none (no result: INS-1E GSIS act, miR122 inh)
O=C(Cn1c(COc2ccc(Cl)cc2)nc2ccccc21)NCC(F)(F)F	none (no result: C2C12 statin, miR122 inh, EWS-Fli inh)
C[C@H]1CN([C@@H](C)CO)C(=O)c2cc(-c3ccccc3F)cnc2O[C@H]1CN(C)Cc1cccc(C(=O)O)c1	none (no result: PAX8 reporter)
